# The panel holds about 79,000 compounds, 15% with a hit somewhere; the sample as a whole holds those more often. Unmarked numbers belong to inactive results. The source made the active and inactive calls. Rule as the data show it: active = growth inhibition above about 70%; inactive = the rest. Where a SMILES comes first, the peptide text is derived from it. The star is where a group is joined. Boc = CC(C)(C)OC(=O)*
# Experiments:
# [1] = NCI Yeast Anticancer Drug Screen. Data for the rad50 strain (AID 155);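 also: 0% = growth of vehicle-only cultures of the same strain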; conditions: S. cerevisiae rad50 strain growth inhibition; at 50.0 µM; hits give high values
# Outline: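 Readout: growth inhibition relative to vehicle-treated cultures. Compound exposure was carried out in a genetically defined yeast strain deficient in DNA damage repair.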
# [2] = NCI Yeast Anticancer Drug Screen. Data for the mec2-1 strain (AID 157); conditions: S. cerevisiae mec2-1 strain, at 50.0 µM, hits give high values
# Outline: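 Cells of the genetically defined mec2-1 yeast strain are incubated with test compound. Inhibition of growth is calculated against vehicle-treated controls.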
# [3] = NCI Yeast Anticancer Drug Screen. Data for the sgs1 mgt1 strain (AID 161);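 also: 0% = growth of cultures given vehicle only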; conditions: S. cerevisiae sgs1 mgt1 strain, at 50.0 µM, hits give high values
# Outline: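 Inhibition of yeast growth, normalised to vehicle-treated controls, is reported for a strain bearing genetic alterations in DNA damage repair.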
# [4] = NCI Yeast Anticancer Drug Screen. Data for the cln2 rad14 strain (AID 165);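 also: 0% = growth equal to vehicle treated cultures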; conditions: S. cerevisiae cln2 rad14 strain, at 50.0 µM, hits give high values
# Outline: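 The screen exposed genetically defined yeast (cln2 rad14) to test compounds and scored growth inhibition relative to vehicle-treated controls.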
# [5] = NCI Yeast Anticancer Drug Screen. Data for the bub3 strain (AID 167); conditions: S. cerevisiae bub3 mutant strain, at 50.0 µM, hits give high values
# Outline: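 Readout: yeast growth inhibition, expressed relative to vehicle-only wells. The test organism is a mutant strain from a panel with lesions in DNA repair or checkpoint genes.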
# [6] = NCI Yeast Anticancer Drug Screen. Data for the mlh1 rad18 strain (AID 175); conditions: S. cerevisiae mlh1 rad18 strain growth inhibition; at 50.0 µM; hits give high values
# Outline: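 Compound-treated yeast growth, normalised to vehicle controls. Strain bears defined DNA repair mutations.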
Compound,growth inhibition [1],growth inhibition [2] [%],growth inhibition [3],growth inhibition [4] [%],growth inhibition [5],growth inhibition [6]
CC(=O)c1cccc(NC(=O)OC2CCCC(C)C2)c1 (stereo unspecified),29.8%,60.7,59.6%,19.4,54%,43.1%
CCOC(=O)Cc1nc2ccc3c(c2[nH]c1=O)C(=O)c1ccccc1C3=O,34.7%,30.1,17.1%,29.4,33.2%,67.8%
COc1cc2c(cc1C(C)c1ccc(OC(C)C)cc1)OCO2 (stereo unspecified),-4.7%,-9.95,-3.95%,-48.5,-5.9%,-11.5%
O=P(O)(O)OP(=O)(O)OCC1OC(n2cnc3c(=S)nc[nH]c32)C(O)C1O (stereo unspecified),-2.65%,3.5,-5%,-9.2,3.55%,2.85%
O=C1NN=C(C2CCCCC2)C12CCCCC2,8.05%,-2.85,1.3%,2.85,5.45%,-8.4%
O=c1c2ccccc2nc2sc3nc4ccccc4c(=O)n3n12,4%,-10.8,-8.85%,-56,-4.2%,-11.8%
S=c1[nH][nH]c(=S)c2[nH]cnc12,1.6%,-3.1,-5.55%,-18.4,2.2%,-0.4%
O=C1CC(c2ccccc2)Oc2cc(O)cc(O)c21 (stereo unspecified),9.1%,-30.8,9.2%,22.6,-14.4%,16.7%
CCCCCCCC(N)C(=O)O (stereo unspecified),0%,-2.55,2.25%,-26.2,-10.1%,-12.9%
N/C(=N\Cl)C(Cl)(Cl)Cl,-17.9%,-16.5,6.25%,-26.6,2.1%,-21.4%
CC(=O)N1CCN(C=S)CC1,-16.5%,-9.6,-5.65%,15.8,-4.05%,-15.5%
CCC(=O)Oc1c(C(C)C)cccc1C(C)(C)C,-22%,-31.6,-19.7%,-8,-31.4%,-14.8%
Cc1ccc(N=Nc2c(C)nn(C(=S)S)c2C)cc1,71.9% (active),39.4,90% (active),35.8,83.3% (active),96.2% (active)
Cc1ccc(C(=O)CC2=NC3NN(c4ccccc4)C(=O)C3=C2CC(=O)c2ccc(C)cc2)cc1 (stereo unspecified),38%,2.4,4.55%,-13.1,-9.05%,45.3%
COc1ccc(C(Cc2ccccc2)Nc2ccccc2)cc1 (stereo unspecified),4.1%,-6.7,28.6%,-17,-0.95%,-1.2%
Cc1ccc(S(=O)(=O)Oc2ccc(-c3ccc([N+](=O)[O-])cc3)cc2)cc1,1.5%,19.2,15.4%,-6.9,-1.8%,7.05%
CCCCCCCCCCCCS(=O)(=O)CC(=O)O,-8.65%,7.9,8.15%,-84.2,29.4%,9.05%
N=c1ncn(Cc2ccccc2)c2nc[nH]c12,-2.4%,2,1.3%,-3.6,10%,-4%
O=C(O)/C=C/Sc1ccc(Cl)cc1,76% (active),32.5,79.3% (active),59.9,78% (active),78.4% (active)
CC1=NN(C(=O)Nc2ccccc2)C(=O)C2CCC(=O)N12 (stereo unspecified),-6.3%,-4.55,-3.55%,3.85,-1%,-8.1%
COc1ccc(-c2nc3c(nc2-c2ccc(OC)cc2)C(N)=NS(=O)(=O)N3)cc1,-18.9%,-7.95,-19.9%,2.2,-17.6%,-10.1%

Compound,growth inhibition [1],growth inhibition [2] [%],growth inhibition [3],growth inhibition [4] [%],growth inhibition [5],growth inhibition [6]
COC(=O)CCS(=O)(=O)Cc1ccccc1,0.95%,-1.3,-6.95%,-7.9,-1.65%,-0.5%
COc1cc2c(cc1OC)-c1cc3ccc(OC)c(OC)c3c[n+]1CC2,-8.55%,-21.8,23.6%,-14.1,-9.45%,-4.35%
NC(=O)NNC(=O)NC12CC3CC(CC(C3)C1)C2,-19%,-11.8,-10.2%,-45.8,0.65%,21.6%
CN(C)c1ccc(/C=C(\NC(=O)c2ccccc2)C(=O)Nc2ccccc2C(=O)NCc2ccccc2)cc1,9.95%,11.7,14.8%,12.3,5.95%,30.7%
Cc1[nH]c(=O)cc(C(=O)O)c1CN,7.15%,-8.75,3.7%,-59.2,-7.25%,-3.45%
CNC(=O)CNC(=O)C(NC(=O)CNC(=O)C1CCCN1C(=O)C(C)NC(=O)C(NC(=O)OC(C)(C)C)C(C)C)C(C)C (stereo unspecified) (Boc-VAPGVG-NHMe; configuration not given here),-12.9%,-23.6,-11.8%,-11,-16.2%,-18.2%
O=C(O)C1C(c2ccccc2)CC(=O)N1c1ccc(Cl)cc1 (stereo unspecified),1.55%,8.25,5.75%,1.1,19.6%,-7.6%
CN(C)/C(N)=N\C(N)=Nc1cc2ccccc2c2ccccc12,1.3%,-9.55,-0.2%,-23.2,2.25%,-0.55%
CCCC(CCC)C(=O)OCC(=O)c1ccc(-c2ccccc2)cc1,-1.4%,-2.6,5%,-43.9,2.7%,-0.1%
CC(=O)OCCOC(=O)Nc1cccc2ccccc12,-9.85%,-7.9,-1.3%,30.9,2.65%,-0.6%
Cc1nc(N)[nH]c(=O)c1N,13.9%,3.4,8.25%,11.8,-7.8%,8.6%
C=CCC1=C2CCCCC2CCC1=O (stereo unspecified),-5.7%,-27.8,-15.9%,3.3,-11%,4.95%
C(=N/Nc1ccncc1)/c1ccc2ccccc2n1,-1.8%,-22.6,-11.4%,-26.9,-7.65%,4.05%
COc1ccc2c(c1)c(=O)c1ccccc1n2/C=C/C(=O)O,-6%,-14.8,-8.9%,3.75,-3.05%,2.25%
CCOc1ncc(C(O)c2ccc(C)cc2)c(OCC)n1 (stereo unspecified),-1.05%,-11.1,-3.75%,-52.6,1.4%,-9.8%
N#Cc1c2nc3ccccc3nc2n2ccc3ccccc3c12,-50%,-61,-83.3%,-13.1,-42.5%,-71.7%
O=c1[nH]c(=O)c2ncn(-c3ccc([N+](=O)[O-])cn3)c2[nH]1,20.8%,7.3,9.95%,5.4,8.6%,-27.6%
CC1CC=C(C(O)C(C)C)C1 (stereo unspecified),0.2%,6.2,-2.7%,-11.8,4.15%,-0.9%
CC(C)Oc1cc2c(cc1O)CC[C@@H]1[C@@H]2CC[C@]2(C)[C@@H](O)CC[C@@H]12,45.9%,8.2,63.7%,33,56.9%,44.1%
CCOP(=O)(OCC)OCCCCn1cnc2c1c(=O)n(C)c(=O)n2C,-32%,-9.4,-15.7%,-38,-2.65%,-3.1%
